Screening data from PubChem.
Sampled rows, rich in hits. Any-hit rate of the full collection: about 6.3%.
Gal4-VP16 FLuc = VP16 counterscreen qHTS for inhibitors of ROR gamma transcriptional activity; Drosophila S2 Gal4-VP16 UAS-luciferase, luminescence, 20 h; Potency, µM (top dose mostly 53.6 µM), actives largely listed as inhibitors; 310,000 tested, 3.5% active;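 also: Gal4-VP16 expression switched on by copper sulfate through the metallothionein promoter; nearly all actives have a fitted effect of over 50% in size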
ATXN viability = Viability Counterscreen for Primary qHTS for Inhibitors of ATXN expression; 400,000 tested, 0.49% active; S2 cells (HEK-293 line with an ATXN2-luciferase reporter) viability, CellTiter-Fluor protease fluorescence, 24 h; Potency, µM (top dose mostly 56.7 µM), hits mostly cytotoxic; also: nearly all actives have a fitted effect of over 40% in size
ATXN2 expr inh = Primary qHTS for Inhibitors of ATXN expression; HEK-293 ATXN2-luciferase reporter, luminescence, 24 h; Potency, µM (series often up to 57 µM), most hits filed as inhibitors; 360,000 tested, 0.72% active; also: nearly all actives have a fitted effect of over 55% in size
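ATXN2-luciferase reporter cells (luciferase flanked by upstream and downstream ATXN2 gene portions) were treated 24 h at 37 °C with compounds at up to 57 uM. SteadyGlo luminescence gave expression; GF-AFC fluorescence gave viability.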
RORg inh = qHTS for inhibitors of ROR gamma transcriptional activity. Nuclear receptor ROR-gamma (Mus musculus), P51450. Drosophila S2 Gal4-RORgamma UAS-luciferase reporter, 20 h. Potency, µM (titrated, usually from 53.6 µM), most hits filed as inhibitors. 310,000 tested, 5.4% active. AID 2551, 2010; also: nearly all actives have a fitted effect of over 60% in size
Target sequence (P51450 whole entry, looked up, the tested form may be a part): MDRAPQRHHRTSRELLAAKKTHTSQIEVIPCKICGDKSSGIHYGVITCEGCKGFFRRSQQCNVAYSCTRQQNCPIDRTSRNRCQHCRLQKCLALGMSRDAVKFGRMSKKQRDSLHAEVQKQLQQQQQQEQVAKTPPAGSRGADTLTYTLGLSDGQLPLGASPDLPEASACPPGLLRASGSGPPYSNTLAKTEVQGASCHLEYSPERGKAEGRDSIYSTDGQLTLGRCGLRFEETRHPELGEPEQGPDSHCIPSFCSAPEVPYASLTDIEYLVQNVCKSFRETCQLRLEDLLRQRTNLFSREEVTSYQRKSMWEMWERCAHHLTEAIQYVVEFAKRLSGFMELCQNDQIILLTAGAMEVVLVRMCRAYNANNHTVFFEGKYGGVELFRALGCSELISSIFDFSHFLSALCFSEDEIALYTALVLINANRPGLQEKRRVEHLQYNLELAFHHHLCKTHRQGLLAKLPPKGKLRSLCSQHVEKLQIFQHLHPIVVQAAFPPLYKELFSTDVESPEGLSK
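Compounds are pin-transferred onto Drosophila Schneider cells expressing a copper-inducible Gal4–ROR gamma transactivation domain fusion. After 1 hr, copper sulfate is added to 700 uM final; luciferase is read 20 hr later.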
HepG2 tox-1 = qHTS for Inhibitors of TGF-b: Cytotox Counterscreen; HepG2 CAGA-GFP viability, ATP luminescence, 18 h; Potency, µM (doses to about 46.1 µM), most hits filed as cytotoxic; 410,000 tested, 0.76% active; AID 588856, 2011
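CellTiter-Glo luminescence gave cytotoxicity after 18 hours at 37 degrees C. The cells were HepG2 CAGA-GFP in 1% FBS DMEM, stimulated with 500 pg/mL TGF-beta after compound addition. %Activity was normalised to no-cell wells (complete cell-killing) and DMSO (no toxicity), and curves were fitted and classified.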
TGFb SMAD3 inh = qHTS for Inhibitors of TGF-b | 410,000 tested, 1.2% active | AID 588855, 2011 | HepG2 CAGA-GFP TGF-b/SMAD3 reporter, GFP fluorescence, 18 h; TGF-beta stimulated, 500 pg/mL final | Potency, µM (top dose mostly 46.1 µM), hits mostly inhibitors; also: nearly all actives have a fitted effect of over 65% in size
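Read-out: total well GFP (ex488/em500-530) summed from mean per-cell fluorescence. Cells: HEPG2 CAGA-GFP, 1% FBS DMEM, 18 h at 37 degrees C with 500 pg/mL final TGF-beta. Unstimulated wells served as the full-inhibition control; stimulated DMSO wells = 0%.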
TGFb confirm = qHTS for Inhibitors of TGF-b: Confirmation of Cherry Picks; shares compounds with TGFb SMAD3 inh; HepG2 CAGA-GFP TGF-b reporter, GFP fluorescence, 18 h; cells stimulated with TGF-beta, 500 pg/mL; Potency, µM (highest dose often 46.1 µM), actives largely listed as inhibitors; 1,600 tested, 63% active; AID 720534, 2013; also: nearly all actives have a fitted effect of over 65% in size
HepG2 tox-2 = qHTS for Inhibitors of TGF-b: Cytotox Counterscreen for Cherry Picks; shares compounds with TGFb SMAD3 inh; HepG2 CAGA-GFP viability, ATP luminescence, 18 h; cells stimulated with TGF-beta, 500 pg/mL; Potency, µM (doses to about 46.1 µM), usual class: inhibitors; 1,600 tested, 27% active; AID 720535, 2013; also: nearly all actives have a fitted effect of over 70% in size
TGFb CCL64 inh = qHTS for Inhibitors of TGF-b: CCL64 Cells Orthogonal Assay for Cherry Picks | shares compounds with TGFb SMAD3 inh | CCL64 CAGA-GFP reporter, TGF-b stimulated, GFP fluorescence, 18 h | Potency, µM (highest dose often 46.1 µM), hits mostly inhibitors | 1,600 tested, 41% active | AID 720536, 2013; also: nearly all actives have a fitted effect of over 65% in size
TGFb COP inh = qHTS for Inhibitors of TGF-b: Hit Validation in HepG2 Cells using COP promoter | shares compounds with TGFb SMAD3 inh | HepG2 COP-GFP TGF-b reporter, GFP fluorescence, 18 h; cells stimulated by added recombinant TGF-beta | Potency, µM (top dose mostly 46.1 µM), hits mostly inhibitors | 1,600 tested, 3% active | AID 720537, 2013; also: nearly all actives have a fitted effect of over 70% in size
Hits are given with their value; i = inactive; ? = inconclusive; nt = not tested or not shown. Calls follow the shape of the dose curve; as a rule, active = well fitted curve in the direction sought with a large enough effect; inconclusive = small, poorly fitted or top-dose-only effect, or another doubt; inactive = no such curve, though single readings can be large; an effect the other way counts as inactive or inconclusive.

SMILES | Gal4-VP16 FLuc | ATXN viability | ATXN2 expr inh | RORg inh | HepG2 tox-1 | TGFb SMAD3 inh | TGFb confirm | HepG2 tox-2 | TGFb CCL64 inh | TGFb COP inh
O=C(NCC1CC1)c1ccc2nc(-c3ccoc3)c(-c3ccoc3)nc2c1 | nt | nt | nt | nt | i | i | nt | nt | nt | nt
Cc1cc(C)c(S(=O)(=O)NC2CC3CCC2C3)c(C)c1 (configuration not stated) | i | i | i | i | i | ? | ? | i | i | i
O=C(CCc1c[nH]c2ccccc12)N1CCC(n2c(C3CCCO3)nc3cc(C(F)(F)F)ccc32)CC1 (configuration not stated) | nt | i | nt | nt | nt | nt | nt | nt | nt | nt
O=C(c1ccco1)N1CCCC(c2nc(-c3ccc(S(=O)(=O)NCc4ccccc4)cc3)no2)C1 (configuration not stated) | ? | ? | 28µM | i | i | ? | 15µM | ? | i | i
C#CCOCCOCCOCCNc1nc(N2CCOCC2)nc(N2CCN(C(=O)CCCCCCCCCCNC(=O)[C@@H]([C@H](C)CC)n3cc(CCCCCN)nn3)CC2)n1 | nt | ? | ? | nt | i | ? | nt | nt | nt | nt
CCN(CC)c1ccc(NC(=O)CCS(=O)(=O)c2cc3c(cc2Cl)NC(=O)CO3)c(C)c1 | nt | i | i | nt | i | i | nt | nt | nt | nt
O=[N+]([O-])c1ccc(N/N=C/c2cn(-c3ccccc3)nc2-c2ccccc2)cc1 | i | i | i | ? | i | i | nt | nt | nt | nt
COc1ccc(CC2C(=O)NC(C)C(=O)N(C)C3Cc4ccc(cc4)Oc4cc(ccc4O)CC(C(=O)NC(C)C(=O)NC(C)C(=O)N2C)N(C)C3=O)cc1 (configuration not stated) | nt | 0.06µM | 0.24µM | nt | i | i | 0.018µM | 0.21µM | 0.021µM | i
Oc1ccc(C[C@H]2CNC(=S)N2CC2CCCN2C[C@H](Cc2ccccc2)N2C[C@H](Cc3ccc(O)cc3)N(CC3CCCCCC3)C2=S)cc1 (some centres not stated) | nt | ? | ? | nt | i | 10µM | 20.6µM | ? | 8.2µM | i
CC[C@H](C)C1OC(=O)[C@@H](C)[C@@H](CC)NC(=O)[C@H](C)N(C)C(=O)C(C)(C)C(=O)C(C)NC(=O)[C@H](Cc2ccc(OC)cc2)N(C)C(=O)[C@H](C(C)C)N(C)C(=O)CNC(=O)[C@H](CC(C)C)N(C)C(=O)CNC1=O (some centres not stated) | nt | ? | ? | nt | i | 0.5µM | 1µM | ? | 1.3µM | i
CC(C(=O)N1CCc2ccccc21)N1CCN(S(=O)(=O)c2cccc(C(F)(F)F)c2)CC1 (configuration not stated) | nt | ? | i | nt | i | ? | nt | nt | nt | nt
OC(Cc1ccccc1)c1ncc(-c2ccc(Cl)cc2)[nH]1 (configuration not stated) | nt | i | i | nt | i | ? | nt | nt | nt | nt
O=C(NCCc1c[nH]c2ccccc12)OCCCCOC(=O)NCCc1c[nH]c2ccccc12 | nt | 18µM | ? | nt | i | 10µM | ? | 16µM | 18µM | i
CCN(CC)C(=O)C1=C(C)N(Cc2ccc(OC)cc2)C(=O)C(CC(=O)NCc2cccc3ccccc23)C1 (configuration not stated) | nt | i | i | nt | i | i | nt | nt | nt | nt
Cc1ccc(Cl)cc1N1CCN(C(=S)NCc2ccco2)CC1 | i | i | i | i | i | 15.8µM | 16.4µM | ? | ? | i
CCC1Oc2ccc(C)cc2N(CC(=O)N(Cc2ccc(C)o2)C2CCCC2)C1=O (configuration not stated) | ? | i | i | ? | i | 17.8µM | 11.6µM | i | ? | i
S=c1[nH]nc(C2CCCCC2)n1/N=C/c1ccco1 | ? | ? | i | ? | i | i | nt | nt | nt | nt
O=[N+]([O-])c1cc2no[n+]([O-])c2cc1N1CCCCC1 | nt | 5.3µM | 9.5µM | nt | i | 2.8µM | 1.6µM | 6.5µM | 3.7µM | ?
COc1ccc(-c2nn(-c3ccccc3)cc2C2NC(=O)NC(C)=C2C(=O)OC(C)C)cc1Cl (configuration not stated) | nt | i | ? | nt | i | ? | nt | nt | nt | nt
CC(C)(C)CC(=O)OCC(=O)[C@@]12OC(C)(C)O[C@@H]1C[C@H]1[C@@H]3CCC4=CC(=O)C=C[C@]4(C)[C@@]3(F)[C@@H](O)C[C@@]12C | nt | i | nt | nt | nt | nt | nt | nt | nt | nt
N=c1n(CCN2CCCCC2)c2ccccc2n1CC(=O)c1cccs1 | i | i | ? | i | i | ? | i | ? | 23µM | i
C#CCOCCOCCOCCNc1nc(N2CCN(C(=O)CCCCCCCCCCNC(=O)[C@H](CCCCN)n3cc(C)nn3)CC2)nc(N2CCN(C(=O)CCCCCCCCCCNC(=O)[C@H](CCCCN)n3cc(CCCC(=O)O)nn3)CC2)n1 | nt | i | i | nt | i | ? | nt | nt | nt | nt
Cc1ccc(C)c(NC(=O)c2nc(Cl)ccc2Cl)c1 | ? | ? | i | i | i | i | nt | nt | nt | nt
COc1ccccc1Cc1c(-c2ccco2)nc2c(C)cc(Br)cn12 | nt | ? | 8.9µM | nt | i | 8.9µM | 7.3µM | 9.2µM | 4.6µM | ?
COc1ccc(N2CCN(C(=O)Cn3c(-c4cccs4)cc4ccccc43)CC2)cc1 | nt | i | i | nt | i | i | nt | nt | nt | nt
SMILES | Gal4-VP16 FLuc | ATXN viability | ATXN2 expr inh | RORg inh | HepG2 tox-1 | TGFb SMAD3 inh | TGFb confirm | HepG2 tox-2 | TGFb CCL64 inh | TGFb COP inh
NCCCNc1nc(N)c([N+](=O)[O-])c(NC2CCCCC2)n1 | ? | i | nt | i | i | 5.01µM | 4.61µM | ? | 5.8µM | i
O=C(Nc1cc(S(=O)(=O)N2CCCCC2)ccc1O)c1ccccc1NS(=O)(=O)c1ccc(F)cc1 | i | i | ? | i | i | 17.8µM | 16.4µM | ? | ? | i
NNC(=O)COc1cccc2cccnc12 | i | i | i | ? | i | i | nt | nt | nt | nt
C/C(=C\C1CCCCC1)C(NC(=O)c1cccnc1)c1ccc(-c2ccccc2)cc1 (configuration not stated) | i | nt | nt | ? | nt | nt | nt | nt | nt | nt
CC(C)(C)c1nnc(NC(=O)CCS(=O)(=O)c2ccccc2)s1 | i | ? | i | i | i | 7.1µM | 3.7µM | i | ? | i
COc1ccccc1Cc1c(-c2ccco2)nc2ccc(C)cn12 | nt | ? | i | nt | i | 10µM | 16µM | ? | ? | i
CC(C)C[C@H]1CN(CCCC[C@H]2CNC(=O)C(=O)N2CC2CCCCC2)C(=O)C(=O)N1CCc1ccc(O)cc1 | nt | ? | i | nt | nt | nt | nt | nt | nt | nt
O=C1CS(=O)(=O)N(Cc2ccccc2F)c2ccc(Br)cc21 | nt | i | i | nt | i | 13µM | ? | ? | ? | i
